Experimental data published in PubChem BioAssay AID1415 (NMMLSC, 2008).
Among all 220,000 compounds or so, about 710 (0.32%) were called active. Cut-off read from the data, not from the text of the source: active = binding response below about 49% or above about 150%; inactive = in between. This excerpt belongs to a sample that is enriched for actives.

Biological target: Guanine nucleotide-binding protein G(o) subunit alpha (Homo sapiens) (UniProt P09471)
Experiment: RGS4-Galphao interaction inhibitors and enhancers – biochemical, multiplexed bead flow cytometry, primary screen (AID 1415);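 note: fluorescent Galphao activated with aluminum fluoride binding bead-coupled RGS4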
Conditions: at 10 µM, actives lie on both sides

Sequence of Guanine nucleotide-binding protein G(o) subunit alpha (Homo sapiens) (P09471 whole entry, looked up): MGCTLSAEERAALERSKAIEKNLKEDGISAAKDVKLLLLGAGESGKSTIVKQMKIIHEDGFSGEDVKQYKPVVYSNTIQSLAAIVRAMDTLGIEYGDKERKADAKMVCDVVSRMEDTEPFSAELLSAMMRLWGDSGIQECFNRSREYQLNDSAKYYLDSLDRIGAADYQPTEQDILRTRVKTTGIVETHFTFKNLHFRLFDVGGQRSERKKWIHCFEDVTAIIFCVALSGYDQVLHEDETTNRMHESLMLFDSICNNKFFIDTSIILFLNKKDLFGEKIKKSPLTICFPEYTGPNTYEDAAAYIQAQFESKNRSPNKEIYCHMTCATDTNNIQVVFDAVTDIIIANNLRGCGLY

Structure (SMILES) | binding response (% of control)
CC(=O)c1ccc(S(=O)(=O)N2CCN(C(=O)/C=C/c3ccc4ccccc4n3)CC2)cc1 | 84% (inactive)
N#Cc1nc(COc2ccc(-c3ccccc3)cc2)oc1NCc1cccnc1 | 153% [activator] (active)
Cc1ccc(Cn2c(SCC(=O)N/N=C/c3ccccc3OCC(=O)O)nc3ccccc32)cc1 | 98.8% (inactive)
Cc1cc2nc(C)n(CCCNC(=O)Nc3ccccc3)c2cc1C | 158% [activator] (active)
C#CCOCCOCCOCCNc1nc(N2CCN(C(=O)[C@H](CCC(=O)O)n3cc(C(N)CO)nn3)CC2)nc(N2CCN(C(=O)[C@H](CCCCN)n3cc(C(N)[C@H](C)CC)nn3)CC2)n1 (some centres not stated) | 102% (inactive)
CN1CCN(C(CNS(=O)(=O)c2cccs2)c2cccnc2)CC1 (configuration not stated) | 0.16% (active)
Cc1ccc(NC(=O)NCC(c2cccnc2)N2CCOCC2)cc1 (configuration not stated) | 105% (inactive)
COc1ccc(CCNS(=O)(=O)c2cccc3cccnc23)cc1OC | 97.9% (inactive)
O=C(Cc1c[nH]c2ccccc12)OCCOC(=O)Cc1c[nH]c2ccccc12 | 97.3% (inactive)
Cc1ccc(C2NC(C(=O)O)CS2)cc1 (configuration not stated) | 103% (inactive)
Cc1c(C(=O)Nc2ccccc2Cl)oc2ccc(S(=O)(=O)N3CCC4(CC3)OCCO4)cc12 | 106% (inactive)
CCOc1ccccc1Oc1cn[nH]c1-c1ccc(OC)cc1O | 99% (inactive)
O=C(COc1ccccc1)N1CCc2ccccc2C1 | 103% (inactive)
Cc1cc(NC(=O)COc2ccc(Cl)cc2Cl)n(CCC#N)n1 | 94.6% (inactive)
COC(=O)c1ccccc1OCC(=O)N1CCN(c2ccc(Cl)cc2)CC1 | 349% [activator] (active)
Cn1c(=O)c2c(n(Cc3ccccc3)c1=O)NC(=O)C2CC(=O)N1CCc2ccccc2C1 (configuration not stated) | 21.4% (active)
CCC(=O)NC(Nc1cc(C)ccn1)(C(F)(F)F)C(F)(F)F | 104% (inactive)
COc1ccccc1-n1c(-c2cc(-c3ccco3)[nH]n2)n[nH]c1=S | 7.03% (active)
Cc1ccc(C(=O)Nc2nc(N)n(-c3ccccc3)n2)cc1 | 103% (inactive)
Cc1cs/c(=N\N=C\c2ccc(O)cc2)n1Cc1ccco1 | 99.6% (inactive)
COc1cc(NC(=O)CSc2nnc3ccc(-c4ccncc4)nn23)cc(OC)c1 | 98.4% (inactive)
COc1ccccc1NC(=O)C[n+]1ccccc1 | 96% (inactive)
COC(=O)c1c(C)oc(C)c1S(=O)(=O)NCc1ccc(Cl)cc1 | 98.2% (inactive)

Structure (SMILES) | binding response (% of control)
O=C(CSc1ccc([N+](=O)[O-])cn1)Nc1ccc(N2CCOCC2)c(Cl)c1 | 94.7% (inactive)
N#Cc1nc(Cc2ccccc2)oc1NCCc1ccccc1 | 103% (inactive)
O=C(CN1CCCCC1)N1c2ccccc2Sc2ccc(C(F)(F)F)cc21 | 21.1% (active)
Cc1cccc(NC(=O)CSc2nnc(CCNC(=O)OC(C)(C)C)o2)c1C | 93.8% (inactive)
CCCC1C(c2ccccc2)C(C#N)(C#N)C2(C#N)CC1(N)NC2=O (configuration not stated) | 162% [activator] (active)
O=C(CNCc1cccs1)Nc1cc(S(=O)(=O)N2CCCC2)ccc1Cl | 103% (inactive)
Nc1ccccc1Sc1cc(Cl)nnc1Cl | 97.6% (inactive)
Cc1ccc(N2C(=O)C3CC3C2=O)cc1 (configuration not stated) | 100% (inactive)
O=C(c1ccc(Br)o1)N(c1ccccn1)C1CCCCC1 | 92.3% (inactive)
Cc1cc(=O)n2[nH]c(-c3sccc3-n3c(C)ccc3C)cc2n1 | 50.1% (active)
Cc1ccc(S(=O)(=O)N(C)CC(=O)N2CCc3ccccc32)cc1 | 104% (inactive)
Cc1nc2cc(NC(=O)Nc3cccc(F)c3)ccc2n1C | 91.6% (inactive)
CCOC(=O)c1ccc(NC(=O)c2nc[nH]c2C(=O)NCc2ccccc2)cc1 | 103% (inactive)
O=C(OCC1O[C@@H](OC(=O)c2cc(O)c(O)c(O)c2)[C@@H](OC(=O)c2cc(O)c(O)c(O)c2)[C@@H](OC(=O)c2cc(O)c(O)c(O)c2)[C@@H]1OC(=O)c1cc(O)c(O)c(O)c1)c1cc(O)c(O)c(O)c1 (some centres not stated) | 1.38% (active)
COc1ccc(C2CC(c3ccccc3)Nc3ncnn32)cc1 (configuration not stated) | 99.7% (inactive)
C=CCn1c(Cn2nnc3ccccc32)nnc1SCC(=O)N/N=C/c1cc(Br)cc(OC)c1O | -38.5% (active)
COc1cccc2cc(/C(C)=N/NC(=O)c3ccco3)oc12 | 98% (inactive)
O=C(CC1SCCNC1=O)Nc1ccc(Cl)cc1 (configuration not stated) | 102% (inactive)
CC(Nc1nc(N2CCN(CCO)CC2)nc2ccccc12)c1ccccc1 (configuration not stated) | 100% (inactive)
C/C=C\C=C\C(=O)N1CC2(CC(c3cccc(NC(=O)/C(C)=C\C)c3)=NO2)C[C@H]1C(N)=O (some centres not stated) | 103% (inactive)
CC(=O)c1ccc(NC(=S)N(Cc2ccccc2)C(C)C2CC2)cc1 (configuration not stated) | 106% (inactive)
CCCCC1=CC2=CC(=O)C(C)(OC(=O)CC)C(=O)C2=CN1CCCOC(C)C (configuration not stated) | 96% (inactive)
COc1ccc(OC)c(-n2c(-c3ccn[nH]3)n[nH]c2=S)c1 | 96.7% (inactive)

Structure (SMILES) | binding response (% of control)
COc1ccccc1-n1cn[nH]c1=S | 98.6% (inactive)
[O-][n+]1c2c(nn1-c1ccc(Cl)c(Cl)c1)-c1nonc1CC2 | 106% (inactive)
CCOC(=O)N1CCN(C(=O)COc2ccc(Cl)cc2C)CC1 | 102% (inactive)
NS(=O)(=O)c1ccc(Nc2nc(-c3ccccc3)cs2)cc1 | 106% (inactive)
CCCCCCCN=C(C)c1ccccc1O | 103% (inactive)
O=C(NNC1=C(C(=O)C(F)(F)F)CCC1)c1ccncc1 | 86.6% (inactive)
Cc1onc(-c2ccccc2)c1C(=O)N=C(N)c1ccc(Cl)cc1 | 104% (inactive)
COCC(C)n1c(C)cc(C(=O)COc2ccc(C)nc2[N+](=O)[O-])c1C (configuration not stated) | 99.8% (inactive)
CCCn1c(SCC(=O)N2CCc3ccccc32)nnc1-c1ccncc1 | 99.9% (inactive)
COCCCNC(=O)CN1CCN(Cc2ccccc2Cl)C1=O | 103% (inactive)
Nc1ccc(C(=O)OCC(=O)NC2CCCc3ccccc32)cc1[N+](=O)[O-] (configuration not stated) | 98.3% (inactive)
CCCCOC(=O)Cn1c(=N)n(CCN(CC)CC)c2ccccc21 | 184% [activator] (active)
C=CCc1cccc2cc(C(=O)Nc3ccc(NC(C)=O)cc3)c(=O)oc12 | 102% (inactive)
CCCCOC(=O)Cn1c(=O)n(CC(=O)OCCCC)c2cc(C)ccc21 | 103% (inactive)
Cc1cc(C)cc(N(C(C)C(=O)Nc2c(C)n(C)n(-c3ccccc3)c2=O)S(C)(=O)=O)c1 (configuration not stated) | 102% (inactive)
CCN(C(=O)COC(=O)c1cc(S(=O)(=O)N2CCc3ccccc32)ccc1OC)C1CCS(=O)(=O)C1 (configuration not stated) | 104% (inactive)
COc1c(O)cc2oc(-c3ccc(O)c(O)c3)cc(=O)c2c1O | 90.8% (inactive)
N#Cc1nc(-c2ccc(OCc3ccccc3)cc2)oc1NCCCN1CCOCC1 | 100% (inactive)
CC(C(=O)O)n1cnc2sc3c(c2c1=O)CCCC3 (configuration not stated) | 94.7% (inactive)
CCOc1ccccc1NC(=O)c1cc(S(=O)(=O)N2CCC3(CC2)OCCO3)ccc1F | -0.18% (active)
CCC(=O)Nc1nc(OC)cc(OC)n1 | 102% (inactive)
Cn1c(SCC(=O)N2CCCc3ccccc32)nc2ccccc2c1=O | 89.2% (inactive)
O=C(COc1ccc(Cl)cc1)N1CCN(c2cccc(C(F)(F)F)c2)CC1 | 101% (inactive)

Structure (SMILES) | binding response (% of control)
CCOC(=O)C1C(c2ccc(Cl)cc2)NC(=S)NC1(O)C(F)(F)F (configuration not stated) | 102% (inactive)
COc1ccc(CC(=O)N/N=C(\C)c2ccccn2)cc1 | 91.7% (inactive)
O=C(Nc1cc(Cl)cc(Cl)c1)C(NCCCO)c1ccccc1 (configuration not stated) | 102% (inactive)
CCCC(=O)n1nc(-c2ccccc2)nc1N | 25.8% (active)
CCOc1ccc(NC(=O)CSc2ncnc3c2sc2ccccc23)cc1 | 103% (inactive)
COc1ccc(CCNC(=O)C2CC3Cn4c(nc5cc(C)c(C)cc54)C3N2C)cc1 (configuration not stated) | 103% (inactive)
C#CCOCCOCCOCCNc1nc(N2CCN(C(=O)[C@H](CCC(=O)O)n3cc(C(N)CO)nn3)CC2)nc(N2CCN(C(=O)[C@H](CCCCN)n3cc(C(N)CC(C)C)nn3)CC2)n1 (some centres not stated) | 104% (inactive)
O=C(COc1ccc(/C=N/NC(=O)c2ccc(O)cc2)cc1)Nc1ccc([N+](=O)[O-])cc1 | 103% (inactive)
COc1ccc(Cl)cc1C(=O)NNC(=S)NC(=O)/C=C/c1ccco1 | 104% (inactive)
CCCCCCCCCOC1OC(CO)C(O)C(O)C1NC(C)=O (configuration not stated) | 98.8% (inactive)
Cc1ccc(NC(=S)N2CCN(c3ncccn3)CC2)cc1C | 104% (inactive)
COc1ccc(C(=O)COC(=O)c2ccc3ccccc3n2)cc1 | 36.8% (active)
CCN(CC)CCN1C(=O)C(=O)/C(=C(/O)c2ccc(OC)c(OC)c2)C1c1ccccn1 (configuration not stated) | 99.2% (inactive)
Cc1ccc(NC(=O)c2oc(=O)c3ccccc3c2-c2ccccc2)c(C)c1 | 105% (inactive)
COc1cc(C(CCN2CCN(c3ccccc3)CC2)c2c(OC)cc(OC)c3ccc(=O)oc23)cc(OC)c1OC (configuration not stated) | 101% (inactive)
COc1ccccc1C(=O)n1nc(-c2ccccc2)nc1N | 98.8% (inactive)
COCCNC(=S)N/N=C/c1c(C)[nH]c2ccccc12 | 159% [activator] (active)
Oc1ccc2ccccc2c1N=Nc1nccs1 | 99.9% (inactive)
CC(=O)NS(=O)(=O)c1ccc(NC(=O)C2C3C=CC(C3)C2C(=O)O)cc1 (configuration not stated) | 101% (inactive)
Cc1ccc(-c2c[n+](=O)c3c(n2[O-])CCC3)cc1 | 101% (inactive)
O=C(COC(=O)/C=C/c1ccc2c(c1)OCO2)NC1CCS(=O)(=O)C1 (configuration not stated) | 104% (inactive)
CCn1c(=N)n(CC(=O)c2cccc(OC)c2)c2ccccc21 | 98.3% (inactive)
COC(=O)CNc1nc(Cl)nc(N2CCC(C)CC2)n1 | 101% (inactive)
